In PubChem BioAssay (NCATS):
Records with an inconclusive call do not appear. Calls of active or inactive are those of the source. Unless noted, calls come from the whole dose curve; as a rule, active = well fitted curve in the direction sought with a large enough effect; inconclusive = small, poorly fitted or top-dose-only effect, or another doubt; inactive = no such curve, though single readings can be large; an effect the other way counts as inactive or inconclusive.

What was measured:
[1] = target: Alpha-galactosidase (Coffea arabica) (UniProt Q42656); experiment: Counterscreen for Glucocerebrosidase Inhibitors: qHTS Assay for Coffee Bean alpha-Galactosidase at pH 5.9 (AID 998); settings: coffee bean alpha-galactosidase enzyme assay; series mostly up to 76.9 µM
Sequence of Alpha-galactosidase (Coffea arabica) (Q42656 whole entry, looked up): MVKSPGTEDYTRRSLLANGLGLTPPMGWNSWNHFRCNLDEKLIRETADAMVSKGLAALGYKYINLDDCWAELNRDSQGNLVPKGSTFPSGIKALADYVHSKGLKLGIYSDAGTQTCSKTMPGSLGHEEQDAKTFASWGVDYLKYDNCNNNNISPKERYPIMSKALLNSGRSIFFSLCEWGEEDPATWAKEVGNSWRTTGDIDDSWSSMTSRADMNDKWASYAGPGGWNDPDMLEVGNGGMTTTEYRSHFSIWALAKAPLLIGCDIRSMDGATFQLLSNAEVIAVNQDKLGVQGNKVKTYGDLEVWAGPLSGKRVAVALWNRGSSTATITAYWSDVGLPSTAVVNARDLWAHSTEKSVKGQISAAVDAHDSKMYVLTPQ
In short: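 Green coffee bean enzyme (2 nM) with 4-methylumbelliferyl alpha-D-galactopyranoside (80 uM) in 50 mM citric acid, 0.005% Tween-20, pH 5.9, 20 min at room temperature; compounds 0.7 nM–77 uM. Stopped at pH 10, fluorescence Ex365/Em440; Hill-fit AC50.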

[2] = target: alpha-glucosidase (Oryza sativa, rice) (UniProt Q653V4); experiment: Counterscreen for Glucocerebrosidase Inhibitors: qHTS Assay for Rice alpha-Glucosidase at pH 5.0 (AID 997); settings: rice alpha-glucosidase enzyme activity; series mostly up to 76.9 µM
In short: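 Rice alpha-glucosidase (4 nM final) with 400 uM 4-methylumbelliferyl-alpha-D-glucopyranoside in citrate buffer pH 5.0, 20 min at room temperature, stopped at pH 10; fluorescence 365/440 nm, compounds 0.7 nM–77 uM, AC50 from Hill fits.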

[3] = Cell Viability - LYMP2-026 (AID 989); settings: LYMP2-026 lymphoblastoid cell viability, qHTS; series mostly up to 92.2 µM;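 note: cells exposed to compound for 24 h at 37 °C; nearly all actives have a fitted effect of over 50% in size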
In short: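 Luminescent ATP signal (CellTiter-Glo, 30 min room temperature) measures viable lymphoblastoid cells after 24 hr compound treatment at 37 C. Decreased ATP reflects acute toxicity; AC50 values come from Hill-equation modeling.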

[4] = Cell Viability - LYMP1-002 - Assay at 24 hr (AID 993); settings: LYMP1-002 lymphoblastoid cells viability; series mostly up to 92.2 µM; note: potency is the fitted concentration of half-maximal effect
In short: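 Cells plated 2500/well, 5 hr 37 C; compounds added, 24 hr 37 C; CellTiter-Glo added, 30 min RT; luminescence read. Tetraoctylammonium bromide positive control. Hill-equation AC50.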

[5] = Cell Viability - LYMP1-002 - Assay at 40 hr (AID 994); settings: LYMP1-002 lymphoblastoid cell viability; series mostly up to 92.2 µM; note: nearly all actives have a fitted effect of over 60% in size; note: potency is the fitted concentration of half-maximal effect
In short: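 Luminescent ATP signal served as the viability readout, with decreases taken as toxicity. Cells were treated with compounds across a concentration range for 40 hours at 37 C, and AC50 values came from standard Hill modeling.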

[6] = qHTS Assay for Identification of Small Molecule Inducers of Hypoxia Response (AID 2120; active = well fitted curve in the direction sought with a large enough effect in the signal ratio, with a control signal flat, not every such curve was filed as active; the % refers to the signal ratio); settings: hypoxia response reporter cells, beta-lactamase ratio readout; series mostly up to 104 µM
In short: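 ME-180 HRE-bla cells plated in Opti-MEM/0.5% dialyzed FBS, rested 4-5 h, then dosed with compound titrations by pin tool. After 17 h at 37 degrees C, CCF4 dye loaded 2.5 h at RT; 460/530 nm ratio gave %Activity and AC50.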

[7] = target: DNA repair nuclease/redox regulator APEX1 (Homo sapiens) (UniProt P27695); experiment: qHTS Validation Assay for Inhibitors of the Human Apurinic/apyrimidinic Endonuclease 1 (APE1) (AID 1705;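 note: TAMRA fluorescence gain over two minutes as APE1 cuts a quenched THF abasic duplex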); settings: purified APE1 endonuclease activity, fluorescence, titration; series mostly up to 57.1 µM
Sequence of DNA repair nuclease/redox regulator APEX1 (Homo sapiens) (P27695 whole entry, looked up): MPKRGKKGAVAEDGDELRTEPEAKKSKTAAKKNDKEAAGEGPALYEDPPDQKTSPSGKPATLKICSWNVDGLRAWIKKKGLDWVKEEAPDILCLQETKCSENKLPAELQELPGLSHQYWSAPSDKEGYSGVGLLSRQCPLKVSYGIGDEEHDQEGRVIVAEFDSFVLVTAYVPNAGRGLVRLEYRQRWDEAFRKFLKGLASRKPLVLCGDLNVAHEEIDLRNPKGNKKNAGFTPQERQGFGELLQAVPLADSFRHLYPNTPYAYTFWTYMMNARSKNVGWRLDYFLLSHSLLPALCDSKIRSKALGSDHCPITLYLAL
In short: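 Activity read as rising fluorescence (598 nm emission, 525 nm excitation) from incision of a TAMRA/BHQ-2 duplex carrying a THF abasic site (50 nM). Compound and enzyme sat 15 min at RT before substrate start; signal change between first and third 60-s reads.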

[8] = Counterscreen for APE1 Inhibitors: Fluorescent Dye Displacement Validation Assay (AID 1707); settings: fluorescent dye displacement from DNA; series mostly up to 57.1 µM
In short: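 ThO 250 nM + dsDNA 50 nM (THF abasic site, 5'-TAMRA), Tris-HCl pH7.5/50mM NaCl/2 mM MgCl2/0.01% Tween-20; compounds pin-transferred; ex 480/em 540 nm endpoint. Neutral = no compound; no-DNA ThO wells = negative control.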

[9] = qHTS for differential inhibitors of proliferation of Plasmodium falciparum line 7G8 (AID 1815); settings: Plasmodium falciparum 7G8 proliferation inhibition; series mostly up to 28.7 µM;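 note: potency is the fitted concentration of half-maximal effect; parasite growth measured after three days of incubation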
[10] = qHTS for differential inhibitors of proliferation of Plasmodium falciparum line GB4 (AID 1816); settings: Potency: Plasmodium falciparum GB4 proliferation inhibition; series mostly up to 28.7 µM;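 note: potency is the fitted concentration of half-maximal effect; parasite growth measured after 72 h incubation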
[11] = qHTS for differential inhibitors of proliferation of Plasmodium falciparum line 3D7 (AID 1876); note: potency is the fitted concentration of half-maximal effect; settings: P. falciparum 3D7 proliferation inhibition; series mostly up to 28.7 µM
[12] = qHTS for differential inhibitors of proliferation of Plasmodium falciparum line D10 (AID 1877); settings: series mostly up to 28.7 µM;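 note: potency is the fitted concentration of half-maximal effect; parasites grown with compound for 72 h before DNA staining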
[13] = qHTS for differential inhibitors of proliferation of Plasmodium falciparum line Dd2 (AID 1882); settings: Potency: Plasmodium falciparum Dd2 proliferation inhibition; series mostly up to 28.7 µM; note: potency is the fitted concentration of half-maximal effect; nearly all actives have a fitted effect of over 65% in size
In short: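 Dd2-infected erythrocytes (0.3% parasitemia, 2.5% hematocrit final) incubated with compound 72 h at 37 C, 5% CO2; lysed with saponin/Triton buffer containing SYBR Green I, incubated overnight in the dark, then read by fluorescence (485/535 nm). Normalized to 0.29 uM artemisinin and DMSO.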

[14] = qHTS for differential inhibitors of proliferation of Plasmodium falciparum line W2 (AID 1883); settings: Potency: Plasmodium falciparum W2 proliferation inhibition; series mostly up to 28.7 µM;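 note: potency is the fitted concentration of half-maximal effect; parasites grown with compound for 72 h before lysis and staining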
[15] = qHTS for differential inhibitors of proliferation of Plasmodium falciparum line HB3 (AID 1886); settings: Potency: Plasmodium falciparum HB3 proliferation inhibition; series mostly up to 28.7 µM;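 note: potency is the fitted concentration of half-maximal effect; parasites grown with compound for 72 h before SYBR Green readout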

Measured: Potency

CN(C)CCC=C1c2ccccc2C=Cc2ccccc21
inactive: [1]

N[C@@H]1C[C@H]1c1ccccc1
inactive: [2] | [1]

CC[N+](C)(C)c1cccc(O)c1
inactive: [1]

NNc1nncc2ccccc12
inactive: [1]

Oc1ccccc1-c1ccccc1
inactive: [3] | [4] | [5] | [6]

Fc1ccc(C(OCCN2CCN(CCCc3ccccc3)CC2)c2ccc(F)cc2)cc1
inactive: [2] | [1] | [7] | [8]
active: [9] 3.98 µM | [10] 3.98 µM | [11] 7.08 µM | [12] 12.6 µM | [13] 7.94 µM | [14] 2.82 µM | [15] 4.47 µM

O=c1[nH]c2ccccc2n1C1CCN(CCCC(c2ccc(F)cc2)c2ccc(F)cc2)CC1
inactive: [2] | [1] | [8]
active: [9] 3.98 µM | [10] 8.91 µM | [11] 3.16 µM | [12] 7.08 µM | [13] 10 µM | [14] 2.82 µM | [15] 5.62 µM

OCCOc1ccccc1
inactive: [3] | [4] | [5] | [6]

CC(=O)Oc1ccccc1C(=O)Nc1ncc([N+](=O)[O-])s1
active: [4] 39.8 µM | [5] 39.8 µM

Oc1ccc(Cl)cc1Cc1ccccc1
inactive: [3] | [4] | [5]

Cc1c(OCC(F)(F)F)ccnc1CS(=O)c1nc2ccccc2[nH]1 (configuration not stated)
inactive: [1]
active: [9] 8.91 µM | [10] 10 µM | [11] 11.2 µM | [12] 12.6 µM | [14] 10 µM | [15] 11.2 µM

N[C@@H](Cc1ccc(N(CCCl)CCCl)cc1)C(=O)O
inactive: [4] | [5]

CCOP(=S)(OCC)Oc1cc(C)nc(C(C)C)n1
inactive: [3] | [4] | [5] | [6]
